Among all 5,500 compounds or so, about 2,000 (36%) were called active. Inconclusive results (about 18%) are left out. Cut-off read from the data, not from the text of the source: active = normalized growth mostly below about 0.91 (no sharp cut-off); inconclusive = no clear call, values can overlap the other calls; inactive = mostly above about 0.92. The list shows a part of the results.
Assay: chemical genetic growth profiling, strain panel (AID 1159580);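 note: tested at 20 µM; growth read once vehicle control cultures reached saturation at 30 °C; 1 = growth at the plate median or of vehicle wells; lower values mean less growth of the strain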
Settings: S. cerevisiae deletion strains, growth OD

Measured: normalized growth

O=c1cccc2ccc(O)c(O)c2c1O
inactive: locus YAL030W, strain snc1, stronger effect = lower value 0.948 | locus YBR021W, strain FUR4, stronger effect = lower value 1.02 | locus YBR171W, strain sec66, stronger effect = lower value 0.928 | locus YCL011C, strain gbp2, stronger effect = lower value 0.913 | locus YCL016C, strain dcc1, stronger effect = lower value 0.938 | locus YCL061C, strain MRC1, stronger effect = lower value 0.949 | locus YCL069W, strain vba3, stronger effect = lower value 0.945 | locus YCR088W, strain abp1, stronger effect = lower value 0.961 | locus YDL005C, strain med2, stronger effect = lower value 1 | locus YDL040C, strain nat1, stronger effect = lower value 1 | locus YDL185W, strain tfp1, stronger effect = lower value 0.955 | locus YDR001C, strain nth1, stronger effect = lower value 0.975 | locus YDR195W, strain ref2 1.06 | locus YEL037C, strain rad23, stronger effect = lower value 0.938 | locus YEL061C, strain CIN8 (second series), stronger effect = lower value 0.922 | locus YER016W, strain bim1, stronger effect = lower value 0.96 | locus YER110C, stronger effect = lower value 1.01 | locus YGL078C, strain dbp3, stronger effect = lower value 1.03 | locus YGL167C, strain pmr1, stronger effect = lower value 0.955 | locus YGL227W, strain vid30, stronger effect = lower value 1.01 | locus YGL240W, strain doc1, stronger effect = lower value 0.995 | locus YHR013C, strain ard1, stronger effect = lower value 0.962 | locus YIL125W, strain kgd1, stronger effect = lower value 1.01 | locus YJL092W, strain hpr5, stronger effect = lower value 0.963 | locus YJL115W, strain asf1, stronger effect = lower value 0.954 | locus YJL154C, strain vps35, stronger effect = lower value 0.961 | locus YJL168C, strain set2, stronger effect = lower value 0.937 | locus YKL085W, strain MDH1 (second series), stronger effect = lower value 1.04 | locus YKL085W, strain MDH1, stronger effect = lower value 1.04 | locus YKR026C, strain gcn3, stronger effect = lower value 0.965 | locus YKR091W, strain srl3, stronger effect = lower value 0.99 | locus YLL001W, strain dnm1, stronger effect = lower value 0.917 | locus YLL041C, strain sdh2, stronger effect = lower value 0.944 | locus YLR102C, strain apc9, stronger effect = lower value 0.966 | locus YLR357W, strain rsc2, stronger effect = lower value 0.857 | locus YLR384C, strain iki3, stronger effect = lower value 0.944 | locus YMR078C, strain ctf18, stronger effect = lower value 0.965 | locus YMR125W, strain sto1, stronger effect = lower value 1 | locus YMR129W, stronger effect = lower value 0.976 | locus YNL248C, strain rpa49, stronger effect = lower value 0.912 | locus YNL250W, strain rad50, stronger effect = lower value 1.06 | locus YNL271C, strain bni1, stronger effect = lower value 0.97 | locus YNL298W, strain CLA4, stronger effect = lower value 0.982 | locus YNL322C, strain KRE1 (second series), stronger effect = lower value 0.959 | locus YNR049C, strain mso1, stronger effect = lower value 0.98 | locus YOL012C, strain htz1 0.205 | locus YOR001W, strain rrp6, stronger effect = lower value 0.892 | locus YOR080W, strain dia2, stronger effect = lower value 0.973 | locus YOR265W, strain rbl2, stronger effect = lower value 0.939 | locus YPL240C, strain hsp82, stronger effect = lower value 0.972 | locus YPR119W, strain clb2, stronger effect = lower value 0.984 | locus YPR141C, strain kar3, stronger effect = lower value 1.04
active: locus YAL021C, strain ccr4, stronger effect = lower value 0.443 | locus YAL026C, strain drs2, stronger effect = lower value 0.791 | locus YBL061C, strain skt5, stronger effect = lower value 0.901 | locus YBR009C, strain hhf1, stronger effect = lower value 0.822 | locus YBR023C, strain chs3, stronger effect = lower value 0.887 | locus YBR229C, strain ROT2, stronger effect = lower value 0.385 | locus YBR231C, strain swc5, stronger effect = lower value 0.853 | locus YCL029C, strain bik1, stronger effect = lower value 0.598 | locus YDL035C, strain GPR1, stronger effect = lower value 0.117 | locus YDL074C, strain BRE1, stronger effect = lower value 0.241 | locus YDL101C, strain DUN1, stronger effect = lower value 0.145 | locus YDL134C, strain PPH21, stronger effect = lower value 0.112 | locus YDL192W, strain arf1, stronger effect = lower value 0.579 | locus YDR069C, strain doa4, stronger effect = lower value 0.625 | locus YDR101C, strain arx1, stronger effect = lower value 0.734 | locus YDR137W, strain rgp1, stronger effect = lower value 0.161 | locus YDR159W, strain sac3, stronger effect = lower value 0.261 | locus YDR162C, strain NBP2, stronger effect = lower value 0.0859 | locus YDR297W, strain sur2, stronger effect = lower value 0.92 | locus YDR318W, strain mcm21, stronger effect = lower value 0.709 | locus YDR334W, strain swr1, stronger effect = lower value 0.885 | locus YDR335W, strain msn5, stronger effect = lower value 0.748 | locus YDR388W, stronger effect = lower value 0.718 | locus YDR392W, strain spt3, stronger effect = lower value 0.715 | locus YDR502C, strain sam2, stronger effect = lower value 0.372 | locus YEL003W, strain gim4, stronger effect = lower value 0.823 | locus YEL061C, strain CIN8, stronger effect = lower value 0.301 | locus YER015W, strain faa2, stronger effect = lower value 0.816 | locus YER111C, strain swi4, stronger effect = lower value 0.403 | locus YER155C, strain BEM2 (second series), stronger effect = lower value 0.73 | locus YER155C, strain BEM2, stronger effect = lower value 0.652 | locus YER167W, strain BCK2, stronger effect = lower value 0.45 | locus YFR010W, strain ubp6, stronger effect = lower value 0.795 | locus YGL086W, strain mad1, stronger effect = lower value 0.365 | locus YGL173C, strain kem1, stronger effect = lower value 0.791 | locus YGL248W, strain PDE1, stronger effect = lower value 0.185 | locus YGL253W, strain hxk2, stronger effect = lower value 0.875 | locus YGR135W, strain pre9, stronger effect = lower value 0.523 | locus YGR252W, strain gcn5, stronger effect = lower value 0.501 | locus YHR027C, strain rpn1, stronger effect = lower value 0.841 | locus YHR079C, strain IRE1 (second series), stronger effect = lower value 0.702 | locus YHR094C, strain hxt1, stronger effect = lower value 0.914 | locus YHR129C, strain ARP1, stronger effect = lower value 0.294 | locus YHR142W, strain chs7, stronger effect = lower value 0.762 | locus YHR200W, strain rpn10, stronger effect = lower value 0.626 | locus YIL066C, strain RNR3, stronger effect = lower value 0.104 | locus YIL073C, strain SPO22, stronger effect = lower value 0.134 | locus YIR030C, strain dcg1, stronger effect = lower value 0.836 | locus YJL095W, strain BCK1 (second series), stronger effect = lower value 0.871 | locus YJL095W, strain BCK1, stronger effect = lower value 0.0994 | locus YJL129C, strain trk1, stronger effect = lower value 0.562 | locus YJL134W, strain LCB3, stronger effect = lower value 0.477 | locus YJL164C, strain tpk1, stronger effect = lower value 0.844 | locus YJL166W, strain qcr8, stronger effect = lower value 0.872 | locus YJL187C, strain SWE1 (second series), stronger effect = lower value 0.106 | locus YJL187C, strain SWE1, stronger effect = lower value 0.893 | locus YJR075W, strain HOC1, stronger effect = lower value 0.358 | locus YKL068W, stronger effect = lower value 1.08 [resistant] | locus YKL160W, strain elf1, stronger effect = lower value 0.901 | locus YKR001C, strain vps1, stronger effect = lower value 0.453 | locus YLL026W, stronger effect = lower value 0.913 | locus YLR027C, strain aat2, stronger effect = lower value 0.897 | locus YLR039C, strain RIC1, stronger effect = lower value 0.179 | locus YLR058C, strain SHM2, stronger effect = lower value 0.126 | locus YLR221C, strain rsa3, stronger effect = lower value 0.854 | locus YLR258W, strain gsy2, stronger effect = lower value 0.903 | locus YLR262C, strain YPT6 (second series), stronger effect = lower value 0.397 | locus YLR268W, strain sec22, stronger effect = lower value 0.285 | locus YLR320W, strain mms22, stronger effect = lower value 0.689 | locus YLR330W, strain CHS5, stronger effect = lower value 0.615 | locus YLR342W, strain FKS1 (second series), stronger effect = lower value 0.183 | locus YLR342W, strain FKS1, stronger effect = lower value 0.893 | locus YLR370C, strain arc18, stronger effect = lower value 0.903 | locus YLR371W, strain rom2, stronger effect = lower value 0.651 | locus YLR418C, strain cdc73, stronger effect = lower value 0.26 | locus YML016C, strain PPZ1, stronger effect = lower value 0.0765 | locus YML032C, strain rad52, stronger effect = lower value 0.785 | locus YML120C, strain ndi1, stronger effect = lower value 0.208 | locus YML124C, strain tub3, stronger effect = lower value 0.742 | locus YMR058W, strain fet3, stronger effect = lower value 0.344 | locus YMR205C, strain PFK2, stronger effect = lower value 0.722 | locus YMR223W, strain ubp8, stronger effect = lower value 0.69 | locus YMR231W, strain pep5, stronger effect = lower value 0.463 | locus YMR263W, strain SAP30, stronger effect = lower value 0.481 | locus YMR307W, strain GAS1, stronger effect = lower value 0.34 | locus YNL067W, strain RPL9B, stronger effect = lower value 0.271 | locus YNL071W, strain lat1, stronger effect = lower value 0.87 | locus YNL209W, strain ssb2, stronger effect = lower value 0.722 | locus YNL233W, strain BNI4, stronger effect = lower value 0.419 | locus YNL307C, strain MCK1, stronger effect = lower value 0.799 | locus YNL322C, strain KRE1, stronger effect = lower value 0.105 | locus YNR052C, strain pop2, stronger effect = lower value 0.328 | locus YOL147C, strain pex11, stronger effect = lower value 0.65 | locus YOR061W, strain CKA2, stronger effect = lower value 0.255 | locus YOR069W, strain VPS5, stronger effect = lower value 0.176 | locus YOR070C, strain gyp1, stronger effect = lower value 0.902 | locus YOR083W, strain WHI5, stronger effect = lower value 0.86 | locus YOR106W, strain vam3, stronger effect = lower value 0.592 | locus YOR136W, strain idh2, stronger effect = lower value 0.712 | locus YOR144C, strain elg1, stronger effect = lower value 0.788 | locus YOR184W, strain ser1, stronger effect = lower value 0.332 | locus YOR270C, strain vph1, stronger effect = lower value 0.369 | locus YOR290C, strain snf2, stronger effect = lower value 0.376 | locus YOR316C, strain cot1, stronger effect = lower value 0.881 | locus YPL051W, strain arl3, stronger effect = lower value 0.672 | locus YPL078C, strain atp4, stronger effect = lower value 0.466 | locus YPL106C, strain sse1, stronger effect = lower value 0.815 | locus YPR163C, strain tif3, stronger effect = lower value 0.764 | locus YPR167C, strain met16, stronger effect = lower value 0.81 | strain wtn01, stronger effect = lower value 0.337

Reference: PubChem BioAssay AID1159580 (chemical genetic matrix, 2015)
